HCMV inh – inhibitors of human cytomegalovirus; hit rate 4.5% among 410,000; activity change, negative = inhibition, % at 57.5 µM; AID 1259415; HFF cells, HCMV-luciferase reporter, 72 h; active compounds read low; in the data active = activity change below about -60%; inconclusive = no clear call, values can overlap the other calls; inactive = above about -39%
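Human foreskin fibroblasts infected with luciferase-reporter HCMV at MOI 1 PFU/cell, compounds at two doses. Luciferase measured 72 h post infection; normalized to buffer-only basal and Salinomycin (10uM) controls.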
LmPK inh – inhibitors of Leishmania mexicana pyruvate kinase; purified LmPK, Kinase-Glo ATP luminescence, 1 h; hit rate 0.37% among 290,000; AID 1721; Potency, µM (top dose mostly 57.5 µM), actives largely listed as inhibitors; Q27686
Target sequence (Q27686 whole entry, looked up): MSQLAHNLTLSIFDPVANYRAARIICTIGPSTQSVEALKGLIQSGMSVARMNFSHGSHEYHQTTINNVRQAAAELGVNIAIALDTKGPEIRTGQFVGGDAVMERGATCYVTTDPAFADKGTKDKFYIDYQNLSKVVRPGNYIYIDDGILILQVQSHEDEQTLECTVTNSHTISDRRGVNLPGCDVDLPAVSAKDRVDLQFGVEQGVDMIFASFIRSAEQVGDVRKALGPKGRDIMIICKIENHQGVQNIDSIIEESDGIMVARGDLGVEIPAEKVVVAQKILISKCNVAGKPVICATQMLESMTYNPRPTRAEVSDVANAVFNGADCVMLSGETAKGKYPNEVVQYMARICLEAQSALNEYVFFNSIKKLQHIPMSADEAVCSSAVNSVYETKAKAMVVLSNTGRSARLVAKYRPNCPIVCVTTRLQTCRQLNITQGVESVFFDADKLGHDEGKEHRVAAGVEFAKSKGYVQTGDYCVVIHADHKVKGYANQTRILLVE
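In 50 mM imidazole pH 7.2 with 7 mM MgCl2, LmPK (0.1 nM) turned over PEP (0.5 mM) and ADP (0.1 mM) for 1 h at room temperature. Luciferase read-out of ATP.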
VACV Venus inh – vaccinia inhibition (Venus reporter); AID 720580; Potency, µM (doses to about 36.5 µM), actives largely listed as inhibitors; hit rate 0.46% among 330,000; Vaccinia virus Venus reporter expression, fluorescence; calls by dose curve; tested in A549 cells; note: nearly all actives have a fitted effect of over 30% in size
VACV mCherry inh – vaccinia inhibition (mCherry reporter) | Vaccinia virus mCherry reporter infection, fluorescence | Potency, µM (series often up to 36.5 µM), usual class: inhibitors | hit rate 0.63% among 310,000 | AID 720579; calls by dose curve; tested in A549 cells; note: nearly all actives have a fitted effect of over 35% in size
TbPYK inhibitor – T. brucei pyruvate kinase inhibition. Potency, µM (doses to about 76.8 µM), actives largely listed as inhibitors. hit rate 0.12% among 410,000. Q57TT1. TbPYK enzyme, Kinase-Glo Plus ATP luminescence, 45 min; note: nearly all actives have a fitted effect of over 50% in size
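Screened from lowest to highest concentration, compounds were pinned into TbPYK/substrate mixtures, and ADP (130 uM final) was added. Plates sat at room temperature for 45 min prior to Kinase-Glo Plus detection by luminescence.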
Numbers stand for hits; n = inactive; u = inconclusive; x = no result given; [ ] = another dose, or the depositor's remark. Sampled rows, rich in hits. Any-hit rate of the full collection: about 5%. Unless noted, calls come from the whole dose curve; as a rule, active = well fitted curve in the direction sought with a large enough effect; inconclusive = small, poorly fitted or top-dose-only effect, or another doubt; inactive = no such curve, though single readings can be large; an effect the other way counts as inactive or inconclusive.

SMILES	HCMV inh	LmPK inh	VACV Venus inh	VACV mCherry inh	TbPYK inhibitor
Cc1cc(C)c(NC(=O)c2c[nH]c(=S)n2-c2ccc(F)cc2)c(C)c1	n	u	x	x	7.9µM
O=C(Nn1cnnc1)c1ccc(Cl)cc1[N+](=O)[O-]	n	n	x	x	n
CN(C)c1cccc(C(=O)N(C)C2CCCN(Cc3ccccc3F)C2)c1 (stereo not given)	-71	n	x	x	n
Cc1cc(C)c(C#N)c(Sc2ccccc2N)n1	n	n	n	n	n
COc1ccc(-c2nc3ccccc3s2)cc1	n	12.6µM	x	x	u
COc1cc(/C=C2\CC/C(=C\c3cc(OC)c(OC)c(OC)c3)C2=O)cc(OC)c1OC	n	n	n	n	n
Cc1cc(/C=C(/C#N)C(=O)O)c(C)n1CCC(C)C	-68	n	n	n	n
CCSc1nc(N)nc2c1ncn2C1OC(CO)C(O)C1O (stereo not given)	n	x	n	n	n
CCOc1ccccc1NC(=O)CSc1ccc(-c2sc(C)nc2C)nn1	u	n	n	u	n
COc1ccc(N(C(=O)c2ccco2)C(C(=O)NC2CCCC2)c2cccs2)cc1 (stereo not given)	-69	n	n	n	n
CCc1cc2c(SCC(=O)N3CC(=O)Nc4ccccc43)ncnc2s1	-60	n	x	x	n
Cc1cccc(NC(=S)NC(=O)/C=C/c2ccccc2)n1	n	n	n	n	n
CCOC(=O)C(=O)Nc1cc(C)on1	n	16µM	n	n	n
CC(C)C[C@H]1CNC(=S)N1C[C@H]1CCCN1C[C@H](Cc1ccc(O)cc1)N1C[C@H](Cc2ccc(O)cc2)N(CC2CCCCCC2)C1=S	-82.8	x	u	u	n
Cc1nn(C(=O)c2cccc(F)c2)c(C)c1S(=O)(=O)N1CCOCC1	-81	x	n	n	n
Cc1cc(C(=O)CSc2nc3ccccc3[nH]2)c(C)n1CC1CCCO1 (stereo not given)	-98.9	n	n	n	n
O=[N+]([O-])c1ccc(Oc2ccc(F)cc2)c2ccncc12	-68	n	n	x	n
COc1ccc(OCC(=O)NNC(=O)c2ccccn2)cc1	n	n	x	x	n
C[C@@]12C(C[C@H](O)[C@@]34C[C@@H](CCC13)[C@@H](CO)C4=O)[C@](C)(C(=O)O)CC[C@@H]2O (stereo not given in full)	n	x	n	n	n
CC(=O)NC(c1ccc(C)cc1)c1cc([N+](=O)[O-])c2cccnc2c1O (stereo not given)	-99	n	u	13µM	n
Cc1cc(C)c(-c2csc(Cc3nc(-c4cc5ccccc5oc4=O)cs3)n2)cc1C	-65	n	n	n	n
O=C(O)c1ccc(N/N=C/c2c[nH]c3ccccc23)cc1	-65	n	x	x	n
COc1ccc(CNC(=O)CN(c2ccc(C(C)=O)cc2)S(=O)(=O)c2ccc(C)cc2)cc1OC	n	x	n	n	n
CC(=O)c1ccc(C(=O)NC2CC(C)(C)Cc3c2cnn3-c2ccccc2)cc1 (stereo not given)	n	n	n	n	n
COC(=O)C1(C(=O)OC)c2ccccc2N(S(=O)(=O)c2ccc(C)cc2)C1CC(C)=O (stereo not given)	n	x	n	n	x
SMILES	HCMV inh	LmPK inh	VACV Venus inh	VACV mCherry inh	TbPYK inhibitor
COc1ccc(C2=Nn3c(nnc3-c3ccccc3OC)SC2)cc1OC1CCOC1 (stereo not given)	-90.2	x	x	x	n
O=c1c2cc([N+](=O)[O-])ccc2nc2n1CCCC2	-64.5	n	n	n	n
NC(=O)COc1ccc(Nc2nnc(-c3ccc(O)cc3)c3ccccc23)cc1	n	n	x	x	n
COc1ccc(/C=C/C(=O)c2ccc(OC)cc2OC)c(OC)c1	-76	n	n	n	n
COc1cc2nc(CN3CC=C(c4ccccc4)CC3)[nH]c(=O)c2cc1OC	-98.8	x	u	5.62µM	n
O=C(CSc1cn(CCNC(=O)c2ccc3ccccc3c2)c2ccccc12)NCc1ccco1	-68.2	n	u	u	n
Cc1cccc(-c2nnc(SCCC(=O)N3CCOCC3)o2)c1	u	n	n	n	n
CCC1(c2cccc(O)c2)CCCCN(C)C1 (stereo not given)	-68	x	n	n	n
Cc1cc(C)n(S(=O)(=O)c2ccccc2)n1	n	n	n	n	n
CC(=O)N1CCN2C(=O)C1CCCC(=O)c1cc(C3CCCCC3)ccc12 (stereo not given)	n	n	x	x	n
Cc1ccc(C(=O)c2c3ccccc3[n+]([O-])n2CCC(=O)O)cc1	n	x	n	n	n
Cc1ccc(S(=O)(=O)Oc2ccccc2/C=N/NC(N)=S)cc1	u	n	1.3µM	u	n
O=c1c2ccccc2nc(/C=C/c2ccc(O)cc2)n1-c1ccc(O)cc1	n	n	x	x	n
CC(=O)Nc1sc(N/N=C/c2ccccc2)nc1-c1ccc(C)cc1	n	n	n	n	n
CC(OC(=O)c1cccc(O)c1)C(=O)N(C)Cc1ccccc1 (stereo not given)	n	x	n	n	n
O=C1C=CC(=O)N1c1ccc(O)cc1	n	n	x	x	u
Cn1c(N2CCOCC2)c(/C=N/O)c2ccccc21	n	n	n	n	n

Source: PubChem
